Data reported in PubChem BioAssay AID588342 (National Center for Advancing Translational Sciences (NCATS), 2011).
Among all 360,000 compounds or so, about 25,000 (6.9%) were called active. Entries that show only a call come without a potency. Inconclusive results (about 9%) are left out. Calls come from the whole dose curve; as a rule, active = well fitted inhibition curve with a large enough effect; inconclusive = small, poorly fitted or top-dose-only effect; inactive = flat fitted curve, though single readings scatter. The sample as a whole holds a higher share of actives than the screen did.

target: Luciferin 4-monooxygenase (Photinus pyralis) (UniProt P08659); test: qHTS profiling assay for firefly luciferase inhibitor/activator using purifed enzyme and Km concentrations of substrates (counterscreen for miR-21 project); details: purified FLuc, luminescence inhibition; series mostly up to 57.5 µM; note: nearly all actives have a fitted effect of over 55% in size
Method in brief: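 Biochemical qHTS of compounds, final roughly 60 µM downward over six points, against 10 nM purified firefly luciferase using Km concentrations of substrates (10 uM D-luciferin, 10 uM ATP) in Tris acetate pH 7.5 buffer; luminescence output.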
Potency is the fitted concentration of half-maximal effect.

Luciferin 4-monooxygenase (Photinus pyralis), sequence (P08659 whole entry, looked up): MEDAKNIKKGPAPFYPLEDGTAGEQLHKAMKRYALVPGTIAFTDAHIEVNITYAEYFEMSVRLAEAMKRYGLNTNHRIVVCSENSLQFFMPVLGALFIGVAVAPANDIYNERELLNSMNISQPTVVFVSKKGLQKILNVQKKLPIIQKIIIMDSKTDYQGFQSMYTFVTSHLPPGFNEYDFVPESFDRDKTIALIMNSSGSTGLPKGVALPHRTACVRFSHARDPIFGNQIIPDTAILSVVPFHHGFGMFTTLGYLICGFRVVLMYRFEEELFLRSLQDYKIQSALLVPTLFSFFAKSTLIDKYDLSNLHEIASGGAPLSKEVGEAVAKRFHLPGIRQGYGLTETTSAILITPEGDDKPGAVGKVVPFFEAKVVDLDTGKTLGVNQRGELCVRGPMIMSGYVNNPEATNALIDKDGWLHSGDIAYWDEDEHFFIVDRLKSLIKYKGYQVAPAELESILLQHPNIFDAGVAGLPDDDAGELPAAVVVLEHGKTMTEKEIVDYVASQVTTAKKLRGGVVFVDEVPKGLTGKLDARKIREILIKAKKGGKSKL

SMILES	Potency
CCCn1nc(C(=O)OCc2nc(N)nc(Nc3ccccc3C)n2)c2ccccc2c1=O	inactive
O=C(Nc1ccccc1)N1CCN(C(=O)Nc2ccccc2)CC1	inactive
Cc1ccc(S(=O)(=O)Oc2ccc(/C=N/NC(=O)c3ccncc3)cc2)cc1	inactive
Cc1cccc(NC(=O)COc2ccccc2C)n1	13.5 µM (active)
CCCCC(CC)C(=O)Nc1ccc(Cl)cn1 (configuration not stated)	inactive
S=C(Nc1cccc(Br)c1)N1CCn2cccc2C1c1cccnc1 (configuration not stated)	inactive
CCCn1c(=N)c(C(=O)NCc2ccccc2)cc2c(=O)n3cccc(C)c3nc21	inactive
CC(C)Cn1cnc2c1c(=O)n(CC(O)c1ccccc1)c(=O)n2CC(C)C (configuration not stated)	inactive
O=C(NCCc1cccc(F)c1)C1CCCN(c2nc3ccccc3s2)C1 (configuration not stated)	inactive
COCCCNC(=O)c1ccc(NC(=O)c2nsc3ccccc23)cc1	16.9 µM (active)
O=C(CSCc1c(F)cccc1Cl)NCC1CCCO1 (configuration not stated)	inactive
COc1ccc(-c2cn[nH]c2-c2ccc(OC)cc2)cc1	inactive
Cc1cc(N=Nc2ccc3ccccc3c2)ccc1O	1.35 µM (active)
Nc1nnc(SCC(=O)NCC(=O)Nc2ccc(F)c(F)c2F)s1	inactive
COC(=O)c1cccc(Cn2nnc3sc4c(c3c2=O)CCC(C(C)(C)C)C4)c1 (configuration not stated)	inactive
CCCCCCCCCCCCCCCC(=O)OC/C=C(C)/C=C/C=C(C)/C=C/C1=C(C)CCCC1(C)C	inactive
Cn1c(=O)n(C)c2cc(S(=O)(=O)Nc3ccc(F)cc3)ccc21	inactive
COc1cc(-c2nnc(NC(=O)C3=COCCO3)o2)cc(OC)c1OC	inactive
O=C(Nc1ccccc1C(F)(F)F)c1cc(-c2ccc(O)cc2)on1	26.9 µM (active)
CCN(C(=O)c1sc2cc(OC)ccc2c1Cl)c1ccccc1	inactive
O=C(Nc1ccc(Br)cc1)c1cc2nc(-c3ccccc3)cc(-c3ccccc3)n2n1	inactive
Cc1cc(NC(=O)CCS(=O)(=O)c2ccc(F)cc2)no1	inactive
C/C(=N\Nc1nc(Nc2ccccc2)nc(N2CCOCC2)n1)c1cccs1	19 µM (active)
FC(F)Oc1ccc(NC(=S)NCc2ccco2)cc1Cl	inactive
Cc1ccc(-n2c(SCC(=O)Nc3cccc(F)c3)nc3c(oc4ccccc43)c2=O)cc1C	inactive
COc1ccc(-n2c(C)nc3c(cnn3-c3ccc(F)cc3)c2=O)cc1	inactive
O=C(NC(Nc1nc2ccc([N+](=O)[O-])cc2s1)(C(F)(F)F)C(F)(F)F)c1ccccc1	inactive
